Abeta yeast res = compounds reversing amyloid beta toxicity in yeast; Potency, µM (doses to about 46.1 µM), actives largely listed as activators; AID 1347071; 410,000 compounds, 0.063% hits; yeast expressing A-beta42, growth rescue, OD600, 48 h; response scale: 0% DMSO, 100% iron-clioquinol control; note: nearly all actives have a fitted effect of over 55% in size
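Growth rescue measured by 600 nm absorbance after 48 h yeast culture at 30 C with compound. Values normalized between DMSO and an equimolar ferric chloride plus clioquinol control.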
TDP-43 yeast inh = TDP-43 toxicity inhibition in yeast | TDP-43 expressing yeast growth rescue, BacTiter-Glo, 24 h | 410,000 compounds, 1.8% hits | Potency, µM (highest dose often 46.1 µM), for the others: top-dose growth rescue (activation), hits mostly activators | AID 652104; note: % of control where 0% means no effect; nearly all actives have a fitted effect of over 50% in size
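Yeast cells expressing TDP-43 under galactose induction are exposed to compounds for 24 hr at 30 deg C. BacTiter-Glo luminescence measures growth, so protective compounds score as activators.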
aSyn rescue = alpha-synuclein toxicity inhibition in yeast; 370,000 compounds, 0.14% hits; AID 652106; Yeast expressing alpha-synuclein, growth rescue, BacTiter-Glo, 24 h; Potency, µM (series often up to 46.1 µM), without a hit: at the top dose growth rescue (activation), hits mostly activators; note: % of control where 0% means no effect; nearly all actives have a fitted effect of over 65% in size
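Readout is rescue of growth in alpha-synuclein-expressing yeast, so inhibitors of toxicity appear as activators. Growth after 24 hr at 30 deg C in galactose medium is quantified by luminescence.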
FUS yeast rescue = rescues growth of FUS-expressing yeast; S. cerevisiae FUS-expressing, growth rescue, OD600, 24 h; Potency, µM (doses to about 76.6 µM), actives largely listed as activators; 390,000 compounds, 0.24% hits;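 note: plate controls were DMSO vehicle for no effect and reference control for full effect; nearly all actives have a fitted effect of over 55% in size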
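Steps: raffinose overnight preculture; dilution to OD 0.005 in 2% galactose minimal medium; compound addition (concentration series); 24hr at 30C, 99% humidity; absorbance read at 600 nm.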
An asterisk follows results filed as active; i = inactive; ? = inconclusive; · = no result given; [ ] = another dose, or the depositor's remark. The list is not random: actives were taken first. Their share in the collection is about 2.1%. Calls come from the whole dose curve; as a rule, active = well fitted curve in the direction sought with a large enough effect; inconclusive = small, poorly fitted or top-dose-only effect, or another doubt; inactive = no such curve, though single readings can be large; an effect the other way counts as inactive or inconclusive. Potency is the fitted concentration of half-maximal effect.

SMILES	Abeta yeast res	TDP-43 yeast inh	aSyn rescue	FUS yeast rescue
COCCn1c(=O)sc2ccccc2c1=O	i	?	2%	i
COC(=O)c1ccc(-n2c(C)cc(C(=O)CSc3cccc[n+]3[O-])c2C)cc1	i	14µM*	?	i
COc1ccc([C@H]2CC(=O)C=C(c3ccc(Cl)cc3C)C2)cc1	i	18µM*	-1%	?
COc1cc(NC(=O)c2ccccn2)ccc1NC(=O)c1ccccc1Cl	·	·	·	i
COc1cc(OC)c(C(=O)/C=C/c2ccccc2)c(O)c1O	i	13µM*	7%	i
COc1ccc(-c2noc(N3CCC(C(=O)N4CCN(c5ccccc5OC)CC4)CC3)n2)cc1	i	28µM*	·	?
N/C(=N\OC(=O)CCCOc1ccc(Cl)cc1Cl)c1ccccn1	i	14µM*	2%	i
Nc1nc(Cl)nc2c1ncn2C1CCC(CO)O1 (configuration not stated)	i	17%	1%	i
Cc1cc(C)n(-c2ncccc2[N+](=O)[O-])n1	i	7%	6%	i
O=CNC1CCCc2c1[nH]c1ccc(Cl)cc21 (configuration not stated)	i	14µM*	16%	·
CCCOc1ccc(C(=O)NNC(=S)NC(=O)c2cc(-c3ccc(Cl)cc3)nc3ccccc23)cc1	i	13µM*	4%	i
O=C1C=C(c2cc(F)ccc2F)C[C@@H](c2ccc(F)cc2)C1	i	22µM*	10%	i
O=C(Nc1ccccc1)Nc1nc2ncccn2c1-c1ccc(F)cc1	·	·	·	i
Cc1ccc(-c2nnn3c2nc(NCC(C)c2ccccc2)c2ccccc23)cc1 (configuration not stated)	i	16%	·	i
O=[N+]([O-])c1cc(S(=O)(=O)Nc2ccccc2)ccc1Nc1ccccc1	?	13µM*	13%	i
N/C(Cc1ccc(Cl)cc1)=N\OC(=O)c1ccc2ccccc2c1	i	6.3µM*	-58%	i
Cc1ccc(C2CC(c3cccs3)=NN2C(=O)CSC2=NCCS2)cc1 (configuration not stated)	i	?	10%	i
CC1(C)CC(=O)C2=C(C1)Nc1cc3c(cc1C2c1ccc2c(c1)OCO2)OCO3 (configuration not stated)	i	-8%	10%	35µM*
N/C(=N\OC(=O)c1ccc(Cl)cc1Cl)c1cccnc1	i	13µM*	4%	i
Cc1ccc(-c2cc(-c3nnc(SCC(=O)N4c5ccccc5Sc5ccccc54)n3N)[nH]n2)cc1	·	·	·	i
COc1ccccc1NC(=O)CSc1ccc(-c2ccccn2)nn1	?	22µM*	10%	i
CCN(C(=O)C1CCN(c2nc(-c3ccc(OC)cc3)no2)CC1)c1ccccc1	i	?	9%	?
CC(=O)Oc1ccc(-c2csc(Nc3ccccn3)n2)cc1	i	13µM*	-30%	i
CCOC(=O)C1=C(CN2CCN(c3ccccc3F)CC2)NC(=O)NC1c1ccc(OC)cc1 (configuration not stated)	i	0%	·	i
CCn1cc(C(=O)N2CCN(c3cccc(C(F)(F)F)c3)CC2)c2cc(OC)c(OC)cc2c1=O	i	10%	·	?
SMILES	Abeta yeast res	TDP-43 yeast inh	aSyn rescue	FUS yeast rescue
CCCN1C(=O)c2ccccc2NC1c1ccc(OC)c(COc2cccc(OC)c2)c1 (configuration not stated)	·	·	2%	·
O=C1c2sc3nc4ccccc4n3c2C(=O)N1c1ccccc1Cl	i	11µM*	-1%	i
COc1cccc(-c2nn3c(-c4ccco4)nnc3s2)c1	i	7.1µM*	·	i
Cc1cc(C)c(NC(=O)c2cc3c(=O)n4ccccc4nc3n2C)c(C)c1	i	35µM*	·	i
Cc1cccc(-n2ccnc2SCC(=O)Nc2ccc3c(c2)OCCO3)c1	i	?	9%	i
Nc1ccc2c(c1)C=C/C2=C\c1ccccc1	·	·	2%	·
O=C(Nc1ccc(F)cc1)c1ccc(Cn2nc(N3CCN(c4ccccc4)CC3)ccc2=O)o1	i	22µM*	·	?
CCOc1ccc(N2C(=O)CC(N3CCN(c4ccc(Cl)cc4)CC3)C2=O)cc1 (configuration not stated)	i	14µM*	-15%	i
CCOc1ccc(-n2c(SCC(=O)Nc3ccc(S(=O)(=O)Nc4cc(C)nc(C)n4)cc3)nnc2-c2ccncc2)cc1	·	·	·	i
O=S(=O)(Nc1ccc2oc3c(c2c1)CCCC3)c1cc(Cl)ccc1Cl	?	35µM*	·	i
COc1ccc([C@H]2CC(=O)C=C(c3ccc(O)cc3)C2)cc1OC	i	14%	1%	i
COc1ccc(Cn2c(NC(=O)c3ccccc3)nc(Cc3ccccc3)c2Cc2ccccc2)cc1	·	·	·	i
O=C(OCc1cn(Cc2cccc(F)c2)nn1)N1CCOCC1	·	·	·	i
Cc1cc(NC(=O)COc2cc(F)cc(F)c2)n(-c2ccccc2)n1	·	·	·	i
O=C(/C=N/O)Nc1ccc2sc3ccccc3c2c1	i	7.9µM*	0%	i
CCCNc1nc(Nc2ccc(C)c(Cl)c2)c2cnn(C)c2n1	i	?	1%	i
Cc1ccc(/C=N\NC(=O)COc2ccc(C)cc2[N+](=O)[O-])cc1	i	-18%[0.397 µM]	11%	i
